The text below walks through data of PubChem BioAssay (EPA / NIEHS).

What is called AC50 is the concentration giving half of the maximal activity seen.

Activity calls are given as the source filed them. Rule for the calls: active = hit-call score of the fitted dose curve at least 0.9, where 1 is the maximum; inactive = score below 0.9.

Read-out in one assay: Urokinase-type plasminogen activator receptor (uPAR), PLAUR (gene 5329)
Briefly: BSK_BE3C_uPAR: BioMAP Diversity Plus: BE3C Assay for Urokinase-type plasminogen activator receptor (uPAR) Biomarker Activity (AID 2283039).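 For outcome: uPAR protein level measured by ELISA on the cells; cells exposed to compound for one day before measurement.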 As to conditions: primary human bronchial epithelial cells; actives raise or lower the signal. An outline of the steps:
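ELISA readout of uPAR on human lung primary bronchial epithelial cells, 24 h post-dosing. Bidirectional curve fit relative to DMSO vehicle baseline; gain or loss of signal both scored.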
Regarding `COCCOC[C@H](CC1(C(=O)NC2CCC(C(=O)O)CC2)CCCC1)C(=O)Oc1ccc2c(c1)CCC2` (stereo partly specified), the result was inactive.

Take `COc1cc(-c2nc(NC(=O)c3cc4cc(C)cc(C)c4n3CC(=O)O)sc2CCC2CCCCC2)c(OC)cc1Cl`: the concentration at half-maximal activity (AC50) was 4.47 µM (active).

In the case of `NCC1(Cc2noc(=O)[nH]2)CCCCC1`, the outcome was inactive.

With `CCCCC(CC)COC(=O)CC(C(=O)OCC(CC)CCCC)S(=O)(=O)O` (stereo unspecified), the concentration at half-maximal activity (AC50) is 11.9 µM (active).

With `CCOC(=O)CCC(=O)OCC`, the result was inactive.

Take `Nc1ccc(S(=O)(=O)c2ccc(N)cc2)cc1`: the outcome was inactive.

Regarding `CC(C)c1ccc(C(=O)N=C(N)N)cc1S(C)(=O)=O`, the result was inactive.

In the case of `CCCCCCOCCO`, the outcome was inactive.

In the case of `CC(CO)OC(C)CO` (stereo unspecified) (tested in a mixture with another compound), the result was inactive.

For `COc1cc(C=O)ccc1O`, the outcome was inactive.

For `c1cc(-c2ccncc2)ccn1`, the outcome was inactive.

As for `CCNc1cccc(C)c1`, the outcome was inactive.

Regarding `CN1CCN(Cc2cc(-c3ccc4[nH]c(=O)oc4c3)co2)[C@@H](c2ccc(F)cc2)C1`, the outcome was inactive.

Take `Cc1nc(-c2ccc3c(c2)CCN(CCC2CCC(NC(=O)/C=C/c4ccc(F)cc4)CC2)CC3)no1` (stereo unspecified): the outcome was inactive.

Consider `O=c1c(O)c(-c2ccc(O)c(O)c2)oc2cc(O)cc(O)c12`, for which the outcome was inactive.

On to `CN[C@H]1CC[C@@H](c2ccc(Cl)c(Cl)c2)c2ccc(S(N)(=O)=O)cc21`, for which the AC50 was 30.2 µM (active).

In the case of `CCCCN(CCCC)CCCC`, the outcome was inactive.

As to `COC(=O)c1ccc(O)cc1`, the result was inactive.

With `CC1=C(/C=C/C(C)=C/C=C/C(C)=C/CO)C(C)(C)CCC1`, the result was inactive.

In the case of `CNC(=O)[C@H]1O[C@@H](n2cnc3c(NCc4cc(Cl)ccc4OCc4cc(C)no4)ncnc32)[C@H](O)[C@@H]1N`, the outcome was inactive.

For `Cc1cc(=O)[nH]c(=S)[nH]1`, the outcome was inactive.

As for `CCCCc1ccc2c(n1)[C@@H](c1ccc(OC)cc1C[C@H](C)C(=O)O)[C@H](C(=O)O)[C@H]2c1ccc2c(c1)OCO2`, the result was inactive.

As to `FC(F)(F)C(F)(F)C(F)(F)C(F)(F)C(F)(F)C(F)(F)CCI`, the outcome was inactive.

Regarding `C=CCOC(=O)c1ccccc1C(=O)OCC=C`, the result was inactive.

As for `O=[N+]([O-])C(CO)(CO)CO`, the outcome was inactive.

For `Oc1ccc2ccccc2c1N=Nc1ccccc1`, the outcome was inactive.

As for `O=C(N[C@@H](Cc1ccccc1)[C@@H](O)C(=O)N1C[C@@H](O)[C@@H](O)C1)c1cc2cc(Cl)ccc2[nH]1`, the outcome was inactive.

On to `CCCCCCCCCCCCCCCC`, for which the result was inactive.

On to `CCCCCCCCCCC`, for which the outcome was inactive.

Read-out in a further assay: Interleukin-6 (IL6), IL6 (gene 3569)
Briefly: BSK_CASM3C_IL6: BioMAP Diversity Plus: CASM3C Assay for Interleukin-6 (IL6) Biomarker Activity for (AID 2283040). As to conditions: primary human coronary artery smooth muscle cells; actives raise or lower the signal.
As for `COCCOC[C@H](CC1(C(=O)NC2CCC(C(=O)O)CC2)CCCC1)C(=O)Oc1ccc2c(c1)CCC2` (stereo partly specified), the outcome was inactive.

Take `COc1cc(-c2nc(NC(=O)c3cc4cc(C)cc(C)c4n3CC(=O)O)sc2CCC2CCCCC2)c(OC)cc1Cl`: the concentration at half-maximal activity (AC50) was 4.7 µM (active).

In the case of `NCC1(Cc2noc(=O)[nH]2)CCCCC1`, the result was inactive.

For `CCCCC(CC)COC(=O)CC(C(=O)OCC(CC)CCCC)S(=O)(=O)O` (stereo unspecified), the outcome was inactive.

Consider `CCOC(=O)CCC(=O)OCC`, for which the outcome was inactive.

For `Nc1ccc(S(=O)(=O)c2ccc(N)cc2)cc1`, the result was inactive.

For `CC(C)c1ccc(C(=O)N=C(N)N)cc1S(C)(=O)=O`, the outcome was inactive.

Take `CCCCCCOCCO`: the result was inactive.

As to `CC(CO)OC(C)CO` (stereo unspecified) (tested in a mixture with another compound), the result was inactive.

For the compound `COc1cc(C=O)ccc1O`, the result was inactive.

For `c1cc(-c2ccncc2)ccn1`, the result was inactive.

Consider `CCNc1cccc(C)c1`, for which the result was inactive.

On to `CN1CCN(Cc2cc(-c3ccc4[nH]c(=O)oc4c3)co2)[C@@H](c2ccc(F)cc2)C1`, for which the result was inactive.

As to `Cc1nc(-c2ccc3c(c2)CCN(CCC2CCC(NC(=O)/C=C/c4ccc(F)cc4)CC2)CC3)no1` (stereo unspecified), the outcome was inactive.

On to `O=c1c(O)c(-c2ccc(O)c(O)c2)oc2cc(O)cc(O)c12`, for which the concentration at half-maximal activity (AC50) is 8.19 µM (active).

For `CN[C@H]1CC[C@@H](c2ccc(Cl)c(Cl)c2)c2ccc(S(N)(=O)=O)cc21`, the AC50 was 33.1 µM (active).

With `CCCCN(CCCC)CCCC`, the outcome was inactive.

As for `CC1=C(/C=C/C(C)=C/C=C/C(C)=C/CO)C(C)(C)CCC1`, the outcome was inactive.

For the compound `CNC(=O)[C@H]1O[C@@H](n2cnc3c(NCc4cc(Cl)ccc4OCc4cc(C)no4)ncnc32)[C@H](O)[C@@H]1N`, the result was inactive.

With `Cc1cc(=O)[nH]c(=S)[nH]1`, the outcome was inactive.

`CCCCc1ccc2c(n1)[C@@H](c1ccc(OC)cc1C[C@H](C)C(=O)O)[C@H](C(=O)O)[C@H]2c1ccc2c(c1)OCO2`: the outcome was inactive.

On to `FC(F)(F)C(F)(F)C(F)(F)C(F)(F)C(F)(F)C(F)(F)CCI`, for which the outcome was inactive.

As to `C=CCOC(=O)c1ccccc1C(=O)OCC=C`, the result was inactive.

As to `O=[N+]([O-])C(CO)(CO)CO`, the result was inactive.

Consider `Oc1ccc2ccccc2c1N=Nc1ccccc1`, for which the result was inactive.

For the compound `O=C(N[C@@H](Cc1ccccc1)[C@@H](O)C(=O)N1C[C@@H](O)[C@@H](O)C1)c1cc2cc(Cl)ccc2[nH]1`, the outcome was inactive.

In the case of `CCCCCCCCCCCCCCCC`, the outcome was inactive.

As for `CCCCCCCCCCC`, the outcome was inactive.

Read-out in the next assay: Tissue plasminogen activator (tPA), PLAT (gene 5327)
Briefly: BSK_BE3C_tPA: BioMAP Diversity Plus: BE3C Assay for Tissue plasminogen activator (tPA) Biomarker Activity (AID 2283041).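 For outcome: tPA level quantified by ELISA one day after compound addition.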 As to conditions: primary human bronchial epithelial cells; actives raise or lower the signal. An outline of the steps:
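ELISA read-out of tPA on human primary bronchial epithelial cells, 24 h post-dosing; bidirectional fit vs DMSO negative control/baseline.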
For `COCCOC[C@H](CC1(C(=O)NC2CCC(C(=O)O)CC2)CCCC1)C(=O)Oc1ccc2c(c1)CCC2` (stereo partly specified), the result was inactive.

In the case of `COc1cc(-c2nc(NC(=O)c3cc4cc(C)cc(C)c4n3CC(=O)O)sc2CCC2CCCCC2)c(OC)cc1Cl`, the AC50 was 0.969 µM (active).

On to `NCC1(Cc2noc(=O)[nH]2)CCCCC1`, for which the result was inactive.

With `CCCCC(CC)COC(=O)CC(C(=O)OCC(CC)CCCC)S(=O)(=O)O` (stereo unspecified), the concentration at half-maximal activity (AC50) was 11.6 µM (active).

Turning to `CCOC(=O)CCC(=O)OCC`, the result was inactive.

`Nc1ccc(S(=O)(=O)c2ccc(N)cc2)cc1`: the outcome was inactive.

For the compound `CC(C)c1ccc(C(=O)N=C(N)N)cc1S(C)(=O)=O`, the outcome was inactive.

For `CCCCCCOCCO`, the outcome was inactive.

As to `CC(CO)OC(C)CO` (stereo unspecified) (tested in a mixture with another compound), the outcome was inactive.

As for `COc1cc(C=O)ccc1O`, the result was inactive.

On to `c1cc(-c2ccncc2)ccn1`, for which the outcome was inactive.

With `CCNc1cccc(C)c1`, the result was inactive.

As to `CN1CCN(Cc2cc(-c3ccc4[nH]c(=O)oc4c3)co2)[C@@H](c2ccc(F)cc2)C1`, the half-maximal activity concentration (AC50) is 3.27 µM (active).

Regarding `Cc1nc(-c2ccc3c(c2)CCN(CCC2CCC(NC(=O)/C=C/c4ccc(F)cc4)CC2)CC3)no1` (stereo unspecified), the result was inactive.

Consider `O=c1c(O)c(-c2ccc(O)c(O)c2)oc2cc(O)cc(O)c12`, for which the outcome was inactive.

Turning to `CN[C@H]1CC[C@@H](c2ccc(Cl)c(Cl)c2)c2ccc(S(N)(=O)=O)cc21`, the AC50 is 13 µM (active).

As to `CCCCN(CCCC)CCCC`, the outcome was inactive.

`COC(=O)c1ccc(O)cc1`: the outcome was inactive.

Regarding `CC1=C(/C=C/C(C)=C/C=C/C(C)=C/CO)C(C)(C)CCC1`, the result was inactive.

Take `CNC(=O)[C@H]1O[C@@H](n2cnc3c(NCc4cc(Cl)ccc4OCc4cc(C)no4)ncnc32)[C@H](O)[C@@H]1N`: the result was inactive.

For the compound `Cc1cc(=O)[nH]c(=S)[nH]1`, the outcome was inactive.

Take `CCCCc1ccc2c(n1)[C@@H](c1ccc(OC)cc1C[C@H](C)C(=O)O)[C@H](C(=O)O)[C@H]2c1ccc2c(c1)OCO2`: the result was inactive.

Take `FC(F)(F)C(F)(F)C(F)(F)C(F)(F)C(F)(F)C(F)(F)CCI`: the outcome was inactive.

Take `C=CCOC(=O)c1ccccc1C(=O)OCC=C`: the result was inactive.

For the compound `O=[N+]([O-])C(CO)(CO)CO`, the result was inactive.

Regarding `Oc1ccc2ccccc2c1N=Nc1ccccc1`, the result was inactive.

Take `O=C(N[C@@H](Cc1ccccc1)[C@@H](O)C(=O)N1C[C@@H](O)[C@@H](O)C1)c1cc2cc(Cl)ccc2[nH]1`: the result was inactive.

In the case of `CCCCCCCCCCCCCCCC`, the outcome was inactive.

On to `CCCCCCCCCCC`, for which the result was inactive.
